This is part of a sample that, as a whole, favours compounds with a hit. Of some 83,000 tested, about 20% had one in any assay.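 In brief: 96-well plates, 48 h treatment, single concentration, percent growth endpoint.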 Activity calls are given as the source filed them. Rule for the calls: active = growth percent below 10; inactive = the rest.
Columns and labels:
Test in all cases: NCI-60 one-dose screen, 48 h (100 = growth as untreated, 0 = no growth, -100 = all killed)
Details in all cases: 10 µM unless noted
SK-MEL-2 melanoma = test system: SK-MEL-2 melanoma
EKVX NSCLC = test system: EKVX NSCLC
SN12C renal = test system: SN12C renal
UO-31 renal = test system: UO-31 renal
TK-10 renal = test system: TK-10 renal
ACHN renal = test system: ACHN renal
CAKI-1 renal = test system: CAKI-1 renal
A498 renal = test system: A498 renal
MOLT-4 leukemia = test system: MOLT-4 leukemia
SR leukemia = test system: SR leukemia
RPMI-8226 leukemia = test system: RPMI-8226 leukemia
OVCAR-5 ovarian = test system: OVCAR-5 ovarian
OVCAR-4 ovarian = test system: OVCAR-4 ovarian
SK-OV-3 ovarian = test system: SK-OV-3 ovarian
IGROV1 ovarian = test system: IGROV1 ovarian
OVCAR-3 ovarian = test system: OVCAR-3 ovarian
HS 578T breast = test system: HS 578T breast
NCI/ADR-RES ovarian = test system: NCI/ADR-RES ovarian
OVCAR-8 ovarian = test system: OVCAR-8 ovarian

Measured: growth

CC(=O)N1N=C(c2ccc(Nc3nc(Nc4ccc(F)cc4)nc(Nc4ccc(F)cc4)n3)cc2)CC1c1cccc([N+](=O)[O-])c1 (stereo unspecified)
active: MOLT-4 leukemia 8.35%
inactive: SK-MEL-2 melanoma 62.5% | EKVX NSCLC 90.2% | SN12C renal 98.1% | UO-31 renal 73% | TK-10 renal 104% | ACHN renal 93% | CAKI-1 renal 124% | A498 renal 78.9% | SR leukemia 22.4% | RPMI-8226 leukemia 19.8% | OVCAR-5 ovarian 75.5% | OVCAR-4 ovarian 47.8% | SK-OV-3 ovarian 110% | IGROV1 ovarian 76.9% | OVCAR-3 ovarian 235% | HS 578T breast 96.5% | NCI/ADR-RES ovarian 67.2%

O=C(O)c1ccc2c(c1)CCC2
inactive: SK-MEL-2 melanoma 95.8% | EKVX NSCLC 117% | SN12C renal 103% | UO-31 renal 94.4% | TK-10 renal 107% | ACHN renal 104% | CAKI-1 renal 101% | A498 renal 139% | MOLT-4 leukemia 91.1% | RPMI-8226 leukemia 99.8% | OVCAR-8 ovarian 107% | OVCAR-5 ovarian 105% | OVCAR-4 ovarian 107% | SK-OV-3 ovarian 107% | IGROV1 ovarian 103% | OVCAR-3 ovarian 119% | HS 578T breast 134% | NCI/ADR-RES ovarian 111%

Nc1n[nH]c(-c2cc(Cl)ccc2O)c1-c1ccccc1
inactive: SK-MEL-2 melanoma 75.9% | EKVX NSCLC 72.6% | SN12C renal 86.5% | UO-31 renal 61.9% | TK-10 renal 106% | ACHN renal 61.3% | CAKI-1 renal 79.7% | A498 renal 101% | MOLT-4 leukemia 72.7% | RPMI-8226 leukemia 91.1% | OVCAR-8 ovarian 91% | OVCAR-5 ovarian 67.4% | OVCAR-4 ovarian 86.3% | SK-OV-3 ovarian 96.7% | IGROV1 ovarian 96% | OVCAR-3 ovarian 107% | HS 578T breast 85.3% | NCI/ADR-RES ovarian 79.3%

N#Cc1c(N2CCNCC2)nc2sc3cc(Cl)c(Cl)cc3n2c1=N
inactive: SK-MEL-2 melanoma 112% | EKVX NSCLC 98.8% | SN12C renal 93.2% | UO-31 renal 80.8% | TK-10 renal 141% | ACHN renal 102% | CAKI-1 renal 101% | A498 renal 115% | MOLT-4 leukemia 70.4% | SR leukemia 116% | RPMI-8226 leukemia 80.2% | OVCAR-8 ovarian 94.5% | OVCAR-5 ovarian 131% | OVCAR-4 ovarian 85.5% | SK-OV-3 ovarian 84.7% | OVCAR-3 ovarian 107% | HS 578T breast 114% | NCI/ADR-RES ovarian 106%

COc1cc(/C=C/C(=O)c2cccc(-n3cc(-c4ccccc4)[nH]c3=O)c2)ccc1O
inactive: SK-MEL-2 melanoma 56.5% | EKVX NSCLC 70.7% | SN12C renal 27.9% | UO-31 renal 36.4% | TK-10 renal 81.6% | ACHN renal 34.4% | CAKI-1 renal 45.8% | A498 renal 116% | SR leukemia 15.3% | OVCAR-5 ovarian 61.3% | OVCAR-4 ovarian 49.1% | SK-OV-3 ovarian 92.2% | HS 578T breast 71.3% | NCI/ADR-RES ovarian 23.2%
active: MOLT-4 leukemia 6.81% | RPMI-8226 leukemia -9.6% | IGROV1 ovarian 2.96% | OVCAR-3 ovarian 6.11%

CC(=O)c1nc(Nc2ccc(C)cc2)sc1C
inactive: SK-MEL-2 melanoma 102% | EKVX NSCLC 74.4% | SN12C renal 102% | UO-31 renal 81.6% | TK-10 renal 120% | ACHN renal 102% | CAKI-1 renal 87.9% | A498 renal 66.2% | MOLT-4 leukemia 96.1% | RPMI-8226 leukemia 96.2% | OVCAR-8 ovarian 95% | OVCAR-5 ovarian 97% | OVCAR-4 ovarian 110% | SK-OV-3 ovarian 97.8% | IGROV1 ovarian 86.9% | OVCAR-3 ovarian 97.5% | HS 578T breast 90.1% | NCI/ADR-RES ovarian 99.4%

CNS(=O)(=O)c1n[nH]nc1-c1cc(C(C)(C)C)c(O)c(C(C)(C)C)c1
inactive: SK-MEL-2 melanoma 104% | EKVX NSCLC 89.8% | SN12C renal 103% | UO-31 renal 84.2% | TK-10 renal 111% | ACHN renal 98.7% | CAKI-1 renal 95.1% | A498 renal 100% | MOLT-4 leukemia 96.9% | SR leukemia 98.6% | RPMI-8226 leukemia 96.2% | OVCAR-5 ovarian 111% | OVCAR-4 ovarian 100% | SK-OV-3 ovarian 92.9% | IGROV1 ovarian 103% | OVCAR-3 ovarian 112% | HS 578T breast 102% | NCI/ADR-RES ovarian 105%

COc1ccc(/C=N/C2=C(C#N)C(c3ccc(OC)cc3)c3ccc4ccccc4c3O2)cc1 (stereo unspecified)
inactive: SK-MEL-2 melanoma 84.4% | EKVX NSCLC 85.1% | SN12C renal 76.5% | UO-31 renal 53.7% | TK-10 renal 87.1% | ACHN renal 81.4% | CAKI-1 renal 37.3% | A498 renal 26.6% | MOLT-4 leukemia 60.2% | RPMI-8226 leukemia 81.7% | OVCAR-8 ovarian 84.7% | OVCAR-5 ovarian 104% | OVCAR-4 ovarian 85.4% | SK-OV-3 ovarian 77.6% | IGROV1 ovarian 56.2% | OVCAR-3 ovarian 78.9% | HS 578T breast 84.2% | NCI/ADR-RES ovarian 45%

c1ccc2c(c1)nc(CN1CCOCC1)n1cc(N3CCCC3)nc21
inactive: SK-MEL-2 melanoma 106% | EKVX NSCLC 87.2% | SN12C renal 97.7% | UO-31 renal 75.1% | TK-10 renal 114% | ACHN renal 104% | CAKI-1 renal 99.5% | A498 renal 98.7% | MOLT-4 leukemia 99% | SR leukemia 87% | RPMI-8226 leukemia 62.6% | OVCAR-8 ovarian 94.5% | OVCAR-5 ovarian 92.9% | OVCAR-4 ovarian 111% | SK-OV-3 ovarian 89.8% | OVCAR-3 ovarian 110% | HS 578T breast 92.5% | NCI/ADR-RES ovarian 99%

COc1ccc(-c2nc3c(N)c(CO)c(C)nc3o2)cc1
inactive: SK-MEL-2 melanoma 105% | EKVX NSCLC 95.7% | SN12C renal 106% | UO-31 renal 88.7% | TK-10 renal 85% | ACHN renal 112% | CAKI-1 renal 97% | MOLT-4 leukemia 96.3% | SR leukemia 100% | OVCAR-8 ovarian 110% | OVCAR-5 ovarian 85.1% | OVCAR-4 ovarian 104% | SK-OV-3 ovarian 106% | IGROV1 ovarian 86.9% | OVCAR-3 ovarian 103% | HS 578T breast 105% | NCI/ADR-RES ovarian 89.7%
active: A498 renal -10.8%

CNC(=O)NCC1OC(n2cnc3c(NC(=O)Nc4ccccc4)ncnc32)C(O[Si](C)(C)C(C)(C)C)C1CC(=O)N(C)OC (stereo unspecified)
active: SK-MEL-2 melanoma -4.44% | UO-31 renal -6.83% | TK-10 renal 7.05% | MOLT-4 leukemia -11.7% | SR leukemia -56% | RPMI-8226 leukemia -75.4% | IGROV1 ovarian -36.6% | OVCAR-3 ovarian 7.61% | HS 578T breast 3.64%
inactive: EKVX NSCLC 21.4% | SN12C renal 16.8% | ACHN renal 11.4% | CAKI-1 renal 43% | A498 renal 45.6% | OVCAR-5 ovarian 44.1% | OVCAR-4 ovarian 19% | SK-OV-3 ovarian 40.7% | NCI/ADR-RES ovarian 54.4%

Cc1cccc(Cc2cnc(NC(=O)/C=C/c3ccco3)s2)c1
active: OVCAR-3 ovarian -2.76% | NCI/ADR-RES ovarian -24.6%
inactive: SK-MEL-2 melanoma 30.8% | EKVX NSCLC 33.7% | SN12C renal 29.3% | UO-31 renal 37.3% | TK-10 renal 52.8% | ACHN renal 35.3% | CAKI-1 renal 30.4% | A498 renal 13.8% | MOLT-4 leukemia 15.9% | SR leukemia 13.7% | RPMI-8226 leukemia 27.9% | OVCAR-5 ovarian 39.1% | OVCAR-4 ovarian 55.6% | SK-OV-3 ovarian 33% | IGROV1 ovarian 22.2% | HS 578T breast 14.8%

CCOC(CN=Cc1cc(C)c2[nH]c3ccccc3c2c1C)OCC
inactive: SK-MEL-2 melanoma 91.4% | EKVX NSCLC 105% | SN12C renal 99.1% | UO-31 renal 94.3% | TK-10 renal 83.3% | ACHN renal 106% | CAKI-1 renal 105% | A498 renal 37.5% | MOLT-4 leukemia 81.2% | RPMI-8226 leukemia 88.7% | OVCAR-8 ovarian 94.7% | OVCAR-5 ovarian 83.4% | OVCAR-4 ovarian 97.8% | SK-OV-3 ovarian 111% | IGROV1 ovarian 102% | OVCAR-3 ovarian 104% | HS 578T breast 123% | NCI/ADR-RES ovarian 101%

O=c1cc(-c2ccc(Cl)cc2)[nH]c2ccccc12
inactive: SK-MEL-2 melanoma 79.7% | EKVX NSCLC 68.3% | SN12C renal 96.9% | UO-31 renal 74.6% | TK-10 renal 110% | ACHN renal 85.6% | CAKI-1 renal 73.7% | A498 renal 75.1% | MOLT-4 leukemia 110% | RPMI-8226 leukemia 71.5% | OVCAR-8 ovarian 102% | OVCAR-5 ovarian 91.7% | OVCAR-4 ovarian 92.1% | SK-OV-3 ovarian 90.4% | IGROV1 ovarian 81.7% | OVCAR-3 ovarian 81.7% | HS 578T breast 106% | NCI/ADR-RES ovarian 62.2%

Cc1ccc(-c2c(-c3ccccc3)c(=O)oc3ccc(C)cc23)cc1
inactive: SK-MEL-2 melanoma 134% | EKVX NSCLC 96.9% | SN12C renal 91.9% | UO-31 renal 79.9% | TK-10 renal 118% | ACHN renal 90.6% | CAKI-1 renal 81.1% | A498 renal 97.9% | MOLT-4 leukemia 76.3% | SR leukemia 71.1% | RPMI-8226 leukemia 87.7% | OVCAR-5 ovarian 113% | OVCAR-4 ovarian 98.5% | SK-OV-3 ovarian 101% | IGROV1 ovarian 145% | OVCAR-3 ovarian 117% | HS 578T breast 99.6% | NCI/ADR-RES ovarian 93.2%

Cc1ccc2[nH]c(=O)c3c(c2c1)OC(N)=C(C#N)C31c2cc(Br)ccc2-c2ccc(Br)cc21
active: RPMI-8226 leukemia 3.77%
inactive: SK-MEL-2 melanoma 77.1% | EKVX NSCLC 60.3% | SN12C renal 82.7% | UO-31 renal 58.3% | TK-10 renal 84.2% | ACHN renal 62.3% | CAKI-1 renal 49.1% | A498 renal 79.7% | MOLT-4 leukemia 62.3% | SR leukemia 72.2% | OVCAR-5 ovarian 61.1% | OVCAR-4 ovarian 21% | SK-OV-3 ovarian 91.8% | IGROV1 ovarian 40.1% | OVCAR-3 ovarian 58.9% | HS 578T breast 70.8% | NCI/ADR-RES ovarian 82.3%

CC1SC(c2ccc(OCc3ccccc3)cc2)N(NC(=O)C(O)(c2ccccc2)c2ccccc2)C1=O (stereo unspecified)
active: RPMI-8226 leukemia -7.26%
inactive: SK-MEL-2 melanoma 74.4% | EKVX NSCLC 47% | SN12C renal 85.6% | UO-31 renal 54.6% | TK-10 renal 58.6% | ACHN renal 55.3% | CAKI-1 renal 44.3% | A498 renal 55.8% | MOLT-4 leukemia 28.7% | SR leukemia 35.9% | OVCAR-8 ovarian 77.8% | OVCAR-5 ovarian 80.5% | OVCAR-4 ovarian 54.7% | SK-OV-3 ovarian 73.3% | OVCAR-3 ovarian 31% | HS 578T breast 74.6% | NCI/ADR-RES ovarian 63.5%

Source: PubChem BioAssay (NCI)
